Assay results published in PubChem BioAssay (Tox21).
Records with an inconclusive call do not appear. Active and inactive are the calls of the source. Calls come from the whole dose curve; as a rule, active = well fitted cell-killing curve with a large enough effect in the repeat runs; inconclusive = weak or mixed curves; inactive = flat fitted curve, though single readings scatter.

Assay: qHTS RealTime-Glo MT Cell Viability Assay in HepG2 cells - 8 hour (AID 1224873); note: nearly all actives have a fitted effect of over 55% in size
Details: RealTime-Glo luminescence; series mostly up to 76.8 µM
Text: National Center for Advancing Translational Sciences [NCATS]
NIH Chemical Genomics Center [NCGC]
U.S. Environmental Protection Agency [EPA]
National Institutes of Environmental Health Sciences [NIEHS]
National Toxicology Program [NTP]
U.S. Food and Drug Administration [FDA]
Measure of cell viability is critical in the cell-base assay. Analysis of cell viability is necessary for the characterization of cell responses to cytotoxic drugs and environmental stress. A RealTime-Glo MT Cell Viability Assay to monitor cell viability in real time of continues cell culture during 40 hours of compound treatment was used to screen Tox21 10K library compounds in HepG2 cells. The RealTime-Glo MT Cell Viability Assay is a nonlytic, homogeneous, bioluminescent method to measure cell viability in real time using a simple, plate-based method. The assay involves adding NanoLuc luciferase and a cell-permeant prosubstrate to cells in culture. Viable cells reduce the proprietary prosubstrate to generate a substrate for NanoLuc luciferase. This substrate diffuses from cells into the surrounding culture medium, where it is rapidly used by the NanoLuc Enzyme to produce a luminescent signal. The signal correlates with the number of viable cells, making the assay well suited for cytotoxicity studies.
Tox21 Assay Protocol Summary:
The mixture of HepG2 cell suspension and reagents were dispensed at 600cells/6 ul/well in 1536-well tissue culture treated black solid bottom plates using a Multidrop dispenser. After the assay plates were incubated at a 37 C/5% CO2 incubator for 5 hours, 23 nL of compounds dissolved in DMSO, positive and negative controls was transferred to the assay plate by a pintool work station. The plates were incubated at 37 C for 40 hours. The luminescence intensity were measured at 0h, 8h, 16h, 24h, 32h and 40h time points using ViewLux plate reader during compound treatment.

Structure (SMILES) | outcome
Nc1ncc([N+](=O)[O-])s1 | inactive
C=CC(=O)OCCCCCC(C)C | inactive
Nc1ccc([As](=O)(O)O)cc1 | inactive
N#Cc1cccc(C#N)c1 | inactive
C=C(C)C(=O)OCC(CC)CCCC (stereo not given) | inactive
Cc1ccccc1N | inactive
[N-]=[N+]=CC(=O)OC[C@H](N)C(=O)O | inactive
CC(=O)C1CCOC1=O (stereo not given) | inactive
O=[N+]([O-])c1ccc(Cl)c(Cl)c1 | inactive
Oc1ccc(Cl)cc1 | inactive
CNC(=O)O/N=C/C(C)(C)S(C)(=O)=O | inactive
O=S(=O)(O)OOS(=O)(=O)O | inactive
CNC(=O)O/N=C/C(C)(C)S(C)=O (stereo not given) | inactive
Clc1cnc(Oc2ccc(Oc3ncc(Cl)cc3Cl)cc2)c(Cl)c1 | inactive
COc1cc(-c2ccc(N)c(OC)c2)ccc1N | inactive
NNc1ccccc1 | inactive
N#Cc1ccccn1 | inactive
CC12CC1(C)C(=O)N(c1cc(Cl)cc(Cl)c1)C2=O (stereo not given) | inactive
CC[N+](=O)[O-] | inactive
CN1C(=O)CCS(=O)(=O)C1c1ccc(Cl)cc1 (stereo not given) | inactive

Structure (SMILES) | outcome
CN(C)C(=O)Cl | inactive
CCCCCCCCCCCCCCCCCC(=O)O | inactive
O=C(O)COc1ccccc1 | inactive
N#CN=C(N)N | inactive
COP(=S)(OC)SCN1C(=O)c2ccccc2C1=O | inactive
COC(=O)Nc1cccc(OC(=O)Nc2cccc(C)c2)c1 | inactive
C=CCN=C=S | inactive
O=C(O)c1cc(Oc2ccc(C(F)(F)F)cc2Cl)ccc1[N+](=O)[O-] | inactive
CN(C)C(=O)Nc1cccc(C(F)(F)F)c1 | inactive
CN(C)C(=O)C(c1ccccc1)c1ccccc1 | inactive
Nc1cccc(Cl)c1 | inactive
Nc1nc(N)nc(NC2CC2)n1 | inactive
Cc1cc(O)ccc1Cl | inactive
OCCCCO | inactive
CCOC(=O)CC(SP(=O)(OC)OC)C(=O)OCC (stereo not given) | inactive
Nc1ccc(N)cc1 | inactive
C[C@]12CC[C@H](O)CC1=CC[C@@H]1[C@@H]2CC[C@]2(C)C(=O)CC[C@@H]12 | inactive
O=[N+]([O-])c1ccc(Cl)cc1 | inactive
COc1nc(NC(C)C)nc(NC(C)C)n1 | inactive
CN(C)NC(=O)CCC(=O)O | inactive
